# Results from the supplement of paper PMC9135407.
# Where “and” joins values, the source holds several entries; their conditions need not be identical. Identical values can stand only once. Counter-ions that a name gives are not always drawn. Out of some 5,800 compounds screened, about 620 (11%) showed activity. Shown is part of a subset that was picked to be rich in actives. Unmarked numbers belong to inactive results.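 The calls were made as follows: active = score above a cut-off or among the top three wells of a plate; in these data no inactive exceeds 0.85.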
# Tested on: primary human hepatic stellate cells (donor 1)
# Assay: scaled lipid accumulation score (0 = DMSO-like, 1 = nortriptyline-like); higher = stronger HSC inactivation (lipid re-accumulation), active = hit call of the paper
# Conditions: 48 h
# [1] = library stock concentration: 10 mM
# [2] = library stock concentration: 1 mM
# [3] = library stock concentration: 3.33 mM
# [4] = library stock concentration: 6.2 mM
# [5] = library stock concentration: 5.1 mM
# [6] = library stock concentration: 13.5 mM
smiles,measurement,setting,value
"Nc1ncnc2c1ncn2[C@@H]1O[C@H](COP(=O)(O)CP(=O)(O)OP(=O)(O)O)[C@H](O)C1O (stereo partly drawn) [alpha,beta-Methylene adenosine 5'-triphosphate dilithium]",scaled lipid accumulation score,[1],0.242
CCCCC/C=C\C/C=C\C/C=C\C/C=C\CCCC(=O)S[C@H](COCCCCCCCCCCCCCCCC)COP(=O)([O-])OCC[N+](C)(C)C [Arachidonoyl thio-PC],scaled lipid accumulation score,[2],≤ 0
CC(/C=C/C(=O)NO)=C\[C@@H](C)C(=O)c1ccc(N(C)C)cc1 [Trichostatin-A],scaled lipid accumulation score,library stock concentration: 16.5 mM,0.589
CC(/C=C/C(=O)NO)=C\[C@@H](C)C(=O)c1ccc(N(C)C)cc1 [Trichostatin A],scaled lipid accumulation score,[2],0.793 (active)
CC(C=CC(=O)NO)=CC(C)C(=O)c1ccc(N(C)C)cc1 (centres undefined) [Trichostatin A (TSA)],scaled lipid accumulation score,[3],0.515
same,scaled lipid accumulation score,[1],0.663
CCCSc1nc(N[C@@H]2C[C@H]2c2ccc(F)c(F)c2)c2nnn([C@@H]3C[C@H](OCCO)[C@@H](O)[C@H]3O)c2n1 [Ticagrelor],scaled lipid accumulation score,[3],≤ 0
same,scaled lipid accumulation score,[1],0.193
CSc1nc(N)c2ncn([C@@H]3O[C@H](COP(=O)(O)OP(=O)(O)O)[C@H](O)C3O)c2n1 (some centres undefined),scaled lipid accumulation score,[1],0.082
CO/N=C1\C[C@]2(C[C@@H]3C[C@@H](C/C=C(\C)C[C@@H](C)/C=C/C=C4\CO[C@@H]5[C@H](O)C(C)=C[C@@H](C(=O)O3)[C@]45O)O2)O[C@H](/C(C)=C/C(C)C)[C@H]1C,scaled lipid accumulation score,[1],≤ 0
"OC[C@H]1O[C@@H](n2cnc3c(N[C@H]4CCC[C@@H]4O)ncnc32)[C@@H](O)C1O (stereo partly drawn) [Adenosine, N-(2-hydroxycyclopentyl)-, (1S-trans)- [CAS]]",scaled lipid accumulation score,[1],≤ 0
CN(C)CCC[C@@]1(c2ccc(F)cc2)OCc2cc(C#N)ccc21 [Escitalopram Oxalate],scaled lipid accumulation score,[3],≤ 0
same,scaled lipid accumulation score,[1],0.644
CN(C)CCCC1(c2ccc(F)cc2)OCc2cc(C#N)ccc21 (centres undefined) [Citalopram hydrobromide],scaled lipid accumulation score,[1],0.259 and 0.597
CN(C)CCCC1(c2ccc(F)cc2)OCc2cc(C#N)ccc21 (centres undefined) [Citalopram Hydrobromide],scaled lipid accumulation score,,≤ 0
CN(C)CCCC1(c2ccc(F)cc2)OCc2cc(C#N)ccc21 (centres undefined) [Citalopram],scaled lipid accumulation score,[4],0.446 and 0.566
same,scaled lipid accumulation score,[1],0.51
CN(C)CCC[C@@]1(c2ccc(F)cc2)OCc2cc(C#N)ccc21,scaled lipid accumulation score,[1],0.614
Br.CN(C)CCCC1(c2ccc(F)cc2)OCc2cc(C#N)ccc21 (centres undefined) [Citalopram hydrobromide],scaled lipid accumulation score,[1],0.952 (active)
CN(C)CCC[C@@]1(c2ccc(F)cc2)OCc2cc(C#N)ccc21 [Escitalopram],scaled lipid accumulation score,[4],0.197
"CCCCCCCCC#CCC#CCC#CCCCC(=O)O [5,8,11-Eicosatriynoic acid]",scaled lipid accumulation score,[2],≤ -0.021
"CCCCCCCCC#CCC#CCC#CCCCC(=O)O [5,8,11-Eicosatriynoic Acid]",scaled lipid accumulation score,[2],0.059
CCCCCCCCCCCCCCCC(=O)N[C@@H](COP(=O)(O)O)C(=O)O,scaled lipid accumulation score,[2],≤ -0.021
O=C(CCc1ccncc1)NNC(=O)N1Cc2ccccc2Oc2ccc(Cl)cc21,scaled lipid accumulation score,[1],0.105
CN(C)CC[C@@H](c1ccc(Cl)cc1)c1ccccn1,scaled lipid accumulation score,[1],0.377
CN(C)CCC(c1ccc(Cl)cc1)c1ccccn1 (centres undefined) [Chlorpheniramine],scaled lipid accumulation score,[1],≤ 0
CN(C)CCC(c1ccc(Br)cc1)c1ccccn1.O=C(O)/C=C\C(=O)O (centres undefined),scaled lipid accumulation score,[1],0.9 (active)
"CN(C)CCC(c1ccc(Br)cc1)c1ccccn1 (single isomer, unassigned; (+)) [(+)-Brompheniramine maleate]",scaled lipid accumulation score,[1],0.351
CN(C)CCC(c1ccc(Cl)cc1)c1ccccn1 (centres undefined) [Chlorpheniramine Maleate],scaled lipid accumulation score,[3],0.106
same,scaled lipid accumulation score,[1],≤ 0
CN(C)CCC(c1ccc(Cl)cc1)c1ccccn1 (centres undefined) [Chlorpheniramine maleate],scaled lipid accumulation score,,0.469
same,scaled lipid accumulation score,library stock concentration: 7.3 mM,0.251
CN(C)CCC(c1ccc(Br)cc1)c1ccccn1 (centres undefined) [Brompheniramine hydrogen maleate],scaled lipid accumulation score,[3],0.182
same,scaled lipid accumulation score,[1],0.583
CN(C)CCC(c1ccc(Br)cc1)c1ccccn1 (centres undefined) [Brompheniramine maleate],scaled lipid accumulation score,,0.343
same,scaled lipid accumulation score,[1],0.275
CN(C)CCC(c1ccc(Cl)cc1)c1ccccn1.O=C(O)/C=C\C(=O)O (centres undefined),scaled lipid accumulation score,[1],0.891 (active)
CN(C)CC[C@@H](c1ccc(Cl)cc1)c1ccccn1 [Dexchlorpheniramine maleate],scaled lipid accumulation score,[5],≤ 0
CN(C)CC[C@@H](c1ccc(Cl)cc1)c1ccccn1 [Chlorpheniramine (s) maleate],scaled lipid accumulation score,[5],0.181
same,scaled lipid accumulation score,[1],0.005
CCOc1nc2cccc(C(=O)OC(C)OC(=O)OC3CCCCC3)c2n1Cc1ccc(-c2ccccc2-c2nn[nH]n2)cc1 (centres undefined) [Candesartan cilextil],scaled lipid accumulation score,[1],≤ -0.027
CCOc1nc2cccc(C(=O)OC(C)OC(=O)OC3CCCCC3)c2n1Cc1ccc(-c2ccccc2-c2nn[nH]n2)cc1 (centres undefined) [Candesartan Cilexetil],scaled lipid accumulation score,[3],≤ 0
same,scaled lipid accumulation score,[1],≤ 0
"C/C=C/c1ccc(OC)cc1 [Anethole, trans-]",scaled lipid accumulation score,[6],≤ -0.006
C/C=C/c1ccc(OC)cc1 [Anethole],scaled lipid accumulation score,[1],0.104
same,scaled lipid accumulation score,[6],≤ 0
CCCCC/C=C\C\C=C/C=C/C=C/[C@@H](SC[C@H](N)C(=O)O)[C@@H](O)CCCC(=O)O [Leukotriene E4],scaled lipid accumulation score,library stock concentration: 100 uM,0.015
C[C@]1(c2nc3c(C(N)=O)cccc3[nH]2)CCCN1 [Veliparib (ABT-888)],scaled lipid accumulation score,[3],≤ 0
same,scaled lipid accumulation score,[1],≤ 0
C[C@]1(c2nc3c(C(N)=O)cccc3[nH]2)CCCN1 [Veliparib],scaled lipid accumulation score,library stock concentration: 80 uM,0.0075
same,scaled lipid accumulation score,library stock concentration: 400 uM,≤ -0.0045
same,scaled lipid accumulation score,library stock concentration: 2 mM,≤ -0.0045
same,scaled lipid accumulation score,[1],≤ -0.0045
CCCCCCCC/C=C\C/C=C\C/C=C\CCCC(=O)O [Mead acid (20:3 n-9)],scaled lipid accumulation score,[2],0.025
